# Test system: HepG2
# Assay: GSK_TCMDC: Percent inhibition of human HepG2 cell line. Test compounds present at 10uM.
# Assay type: functional
row,Structure (SMILES),Inhibition
1,Cl.Clc1ccc(C2CCN(CCCOc3ccc4c(c3)CCNCC4)CC2)cc1,93%
2,COc1ccc(N2CCN(c3nc(N)c4cc(OC)c(OC)cc4n3)CC2C)cc1.Cl (stereo not drawn),8%
3,CCCNCc1ccc(-c2ccc(CN(Cc3ccc4c(c3)OCO4)C(=O)[C@H]3CCCO3)cc2)nc1.O=C(O)C(F)(F)F,18%

# Source: ChEMBL document CHEMBL1157539, “Thousands of chemical starting points for antimalarial lead identification” (Nature, 2010)
